The results in this text go back to ChEMBL document CHEMBL2218924, “A broad activity screen in support of a chemogenomic map for kinase signalling research and drug discovery” (Biochem J, 2013).

Test [1] has as its target Tyrosine-protein kinase SYK (Homo sapiens) (UniProt P43405). The settings on record: at 10 µM.
The target of test [2] is T1, Mitogen-activated protein kinase kinase kinase 7 (Homo sapiens) (UniProt O43318).
T1 sequence (whole entry): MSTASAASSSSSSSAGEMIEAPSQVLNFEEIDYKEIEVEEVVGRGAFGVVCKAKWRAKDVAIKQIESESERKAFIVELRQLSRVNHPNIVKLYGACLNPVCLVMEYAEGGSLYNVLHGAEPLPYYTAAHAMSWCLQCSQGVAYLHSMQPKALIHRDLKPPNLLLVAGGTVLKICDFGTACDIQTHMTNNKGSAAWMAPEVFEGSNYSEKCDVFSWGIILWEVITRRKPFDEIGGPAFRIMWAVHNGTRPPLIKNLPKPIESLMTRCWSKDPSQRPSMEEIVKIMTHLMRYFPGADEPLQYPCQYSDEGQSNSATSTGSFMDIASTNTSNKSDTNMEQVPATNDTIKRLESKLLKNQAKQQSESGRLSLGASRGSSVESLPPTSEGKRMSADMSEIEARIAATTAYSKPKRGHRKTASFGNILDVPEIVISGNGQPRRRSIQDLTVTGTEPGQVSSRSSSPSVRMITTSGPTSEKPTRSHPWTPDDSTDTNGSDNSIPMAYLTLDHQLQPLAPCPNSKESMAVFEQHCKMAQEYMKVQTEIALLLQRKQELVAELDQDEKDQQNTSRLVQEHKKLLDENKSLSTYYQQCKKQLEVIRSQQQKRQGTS
The settings on record: at 1 µM.

The target in test [3] is T1, Mitogen-activated protein kinase kinase kinase 7 (Homo sapiens). The conditions noted are these: at 10 µM.
Test [4] deals with T2, Serine/threonine-protein kinase TAO1 (Homo sapiens) (UniProt Q7L7X3).
T2 sequence (whole entry): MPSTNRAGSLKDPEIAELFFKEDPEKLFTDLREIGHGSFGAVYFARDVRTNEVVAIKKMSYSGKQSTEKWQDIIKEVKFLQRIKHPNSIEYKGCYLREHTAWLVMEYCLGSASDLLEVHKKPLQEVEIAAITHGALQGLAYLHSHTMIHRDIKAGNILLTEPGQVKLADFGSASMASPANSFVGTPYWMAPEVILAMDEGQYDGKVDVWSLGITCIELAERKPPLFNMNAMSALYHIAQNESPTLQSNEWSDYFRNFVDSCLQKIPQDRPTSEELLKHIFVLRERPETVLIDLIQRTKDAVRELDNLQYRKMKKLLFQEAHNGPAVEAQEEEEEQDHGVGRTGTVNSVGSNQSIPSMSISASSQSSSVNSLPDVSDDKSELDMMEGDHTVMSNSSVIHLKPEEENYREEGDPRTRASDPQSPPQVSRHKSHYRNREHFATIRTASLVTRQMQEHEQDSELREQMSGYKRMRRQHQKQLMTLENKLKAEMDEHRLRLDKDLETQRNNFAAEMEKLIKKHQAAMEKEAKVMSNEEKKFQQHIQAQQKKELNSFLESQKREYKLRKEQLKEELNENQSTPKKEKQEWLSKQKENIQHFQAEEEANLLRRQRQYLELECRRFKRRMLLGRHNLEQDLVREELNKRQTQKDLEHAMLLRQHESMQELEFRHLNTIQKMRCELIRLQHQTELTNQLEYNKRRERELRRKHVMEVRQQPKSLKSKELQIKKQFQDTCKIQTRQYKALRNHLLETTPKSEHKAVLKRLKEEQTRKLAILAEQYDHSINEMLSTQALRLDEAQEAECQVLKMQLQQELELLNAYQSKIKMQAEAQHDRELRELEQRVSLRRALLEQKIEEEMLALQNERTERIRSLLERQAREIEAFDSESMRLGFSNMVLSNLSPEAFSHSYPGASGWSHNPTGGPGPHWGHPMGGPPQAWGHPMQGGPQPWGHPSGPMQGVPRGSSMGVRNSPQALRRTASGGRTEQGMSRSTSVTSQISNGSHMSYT
The settings on record: at 1 µM.

In test [5] the target is T2, Serine/threonine-protein kinase TAO1 (Homo sapiens). The settings on record: at 10 µM.
The target in test [6] is T3, Serine/threonine-protein kinase TAO2 (Homo sapiens) (UniProt Q9UL54).
T3 sequence (whole entry): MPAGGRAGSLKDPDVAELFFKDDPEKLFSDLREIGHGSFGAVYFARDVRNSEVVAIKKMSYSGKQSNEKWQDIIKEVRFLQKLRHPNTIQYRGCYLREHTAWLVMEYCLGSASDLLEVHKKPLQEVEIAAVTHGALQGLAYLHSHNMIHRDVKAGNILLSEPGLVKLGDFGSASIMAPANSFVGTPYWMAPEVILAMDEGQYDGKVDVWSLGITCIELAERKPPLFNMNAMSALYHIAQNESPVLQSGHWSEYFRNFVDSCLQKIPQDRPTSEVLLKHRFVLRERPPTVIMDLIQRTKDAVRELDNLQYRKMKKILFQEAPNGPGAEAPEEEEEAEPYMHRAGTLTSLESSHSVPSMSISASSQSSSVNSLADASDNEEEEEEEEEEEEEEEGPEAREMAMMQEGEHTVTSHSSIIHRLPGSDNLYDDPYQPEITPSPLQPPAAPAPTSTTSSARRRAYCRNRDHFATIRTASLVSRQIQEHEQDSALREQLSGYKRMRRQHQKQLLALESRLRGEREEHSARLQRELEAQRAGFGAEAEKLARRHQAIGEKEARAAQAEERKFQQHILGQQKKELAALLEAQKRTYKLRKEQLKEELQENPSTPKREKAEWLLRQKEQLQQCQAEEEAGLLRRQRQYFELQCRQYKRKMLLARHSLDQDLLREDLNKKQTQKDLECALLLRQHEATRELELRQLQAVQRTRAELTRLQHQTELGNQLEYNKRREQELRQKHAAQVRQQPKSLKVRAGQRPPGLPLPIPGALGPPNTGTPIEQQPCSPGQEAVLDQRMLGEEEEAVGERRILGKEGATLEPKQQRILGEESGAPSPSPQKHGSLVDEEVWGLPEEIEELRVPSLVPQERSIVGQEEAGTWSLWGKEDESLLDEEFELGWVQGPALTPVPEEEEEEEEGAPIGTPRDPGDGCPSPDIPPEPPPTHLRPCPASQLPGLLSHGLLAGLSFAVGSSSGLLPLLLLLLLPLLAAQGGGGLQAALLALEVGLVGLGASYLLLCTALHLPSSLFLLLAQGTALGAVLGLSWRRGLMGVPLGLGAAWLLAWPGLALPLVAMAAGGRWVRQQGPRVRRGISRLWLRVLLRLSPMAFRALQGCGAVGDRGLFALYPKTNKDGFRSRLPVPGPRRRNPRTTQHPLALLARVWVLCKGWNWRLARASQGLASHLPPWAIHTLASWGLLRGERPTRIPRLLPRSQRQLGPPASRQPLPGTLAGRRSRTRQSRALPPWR
The settings on record: at 1 µM.

For test [7], the target named is T3, Serine/threonine-protein kinase TAO2 (Homo sapiens). The conditions noted are these: at 10 µM.
The target in test [8] is T4, Serine/threonine-protein kinase TAO3 (Homo sapiens) (UniProt Q9H2K8).
T4 sequence (whole entry): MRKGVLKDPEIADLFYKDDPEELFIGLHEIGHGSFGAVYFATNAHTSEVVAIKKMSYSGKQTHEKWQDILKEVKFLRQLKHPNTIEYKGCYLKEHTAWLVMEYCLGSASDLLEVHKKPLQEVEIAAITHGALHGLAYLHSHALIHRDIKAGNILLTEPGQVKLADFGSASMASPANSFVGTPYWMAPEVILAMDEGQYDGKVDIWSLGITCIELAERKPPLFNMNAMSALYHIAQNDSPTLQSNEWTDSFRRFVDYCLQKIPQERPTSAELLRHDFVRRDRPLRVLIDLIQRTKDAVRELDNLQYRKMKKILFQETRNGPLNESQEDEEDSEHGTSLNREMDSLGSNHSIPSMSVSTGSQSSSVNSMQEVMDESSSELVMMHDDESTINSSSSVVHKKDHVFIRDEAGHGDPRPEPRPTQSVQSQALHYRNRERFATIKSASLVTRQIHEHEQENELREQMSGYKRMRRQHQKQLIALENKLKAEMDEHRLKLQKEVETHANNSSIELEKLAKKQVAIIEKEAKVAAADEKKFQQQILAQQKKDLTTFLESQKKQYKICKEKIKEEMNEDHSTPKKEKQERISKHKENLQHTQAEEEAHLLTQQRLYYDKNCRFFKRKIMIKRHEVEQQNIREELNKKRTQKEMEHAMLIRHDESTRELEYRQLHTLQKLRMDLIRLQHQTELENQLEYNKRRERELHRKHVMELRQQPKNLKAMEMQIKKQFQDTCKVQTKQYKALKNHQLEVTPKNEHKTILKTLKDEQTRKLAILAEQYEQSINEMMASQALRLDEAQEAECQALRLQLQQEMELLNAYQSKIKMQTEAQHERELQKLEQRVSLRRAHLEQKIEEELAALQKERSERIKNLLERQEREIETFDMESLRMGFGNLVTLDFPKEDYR
The settings on record: at 1 µM.

Test [9] deals with T4, Serine/threonine-protein kinase TAO3 (Homo sapiens). The conditions noted are these: at 10 µM.
For test [10], the target named is T5, Serine/threonine-protein kinase TBK1 (Homo sapiens) (UniProt Q9UHD2).
T5 sequence (whole entry): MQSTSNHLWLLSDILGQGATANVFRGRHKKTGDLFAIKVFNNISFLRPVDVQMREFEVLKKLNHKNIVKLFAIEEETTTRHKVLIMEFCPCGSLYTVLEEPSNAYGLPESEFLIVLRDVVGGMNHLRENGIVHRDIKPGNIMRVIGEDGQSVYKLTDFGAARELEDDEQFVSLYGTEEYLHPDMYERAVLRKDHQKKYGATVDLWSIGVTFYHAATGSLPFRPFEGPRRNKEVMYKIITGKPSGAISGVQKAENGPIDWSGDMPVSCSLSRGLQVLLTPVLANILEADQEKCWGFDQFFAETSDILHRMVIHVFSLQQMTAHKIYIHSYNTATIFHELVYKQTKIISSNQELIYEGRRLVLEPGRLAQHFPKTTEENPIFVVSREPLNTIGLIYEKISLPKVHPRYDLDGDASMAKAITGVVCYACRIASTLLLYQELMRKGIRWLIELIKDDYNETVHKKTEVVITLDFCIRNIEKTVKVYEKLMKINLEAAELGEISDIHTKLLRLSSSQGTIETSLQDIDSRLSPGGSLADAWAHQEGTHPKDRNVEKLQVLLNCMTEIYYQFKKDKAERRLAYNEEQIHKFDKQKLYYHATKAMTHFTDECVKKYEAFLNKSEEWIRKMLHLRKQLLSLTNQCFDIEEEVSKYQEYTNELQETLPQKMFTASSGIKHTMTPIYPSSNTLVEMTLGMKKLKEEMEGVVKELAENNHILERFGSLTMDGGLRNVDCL
The conditions noted are these: at 1 µM.

With `CC(=O)O/N=C1\C(=C2\C(=O)Nc3cc(Br)ccc32)Nc2ccccc21`, the residual activity was determined as 40% in test [1]; 91% in test [2]; 85% in test [3]; 89% in test [4]; 79% in test [5]; 81% in test [6]. Also, the residual activity turned out to be 83% in test [7], 96% in test [8], 86% in [9] and 57% in [10].
